This is a sample that favours compounds with a hit; in the whole collection about 0.39% have one here.
PKM2 activator: activators of human pyruvate kinase M2; purified PKM2, Kinase-Glo ATP luminescence, activation; response scale: 0% is enzyme alone, no compound; 0.34% of 260,000 active; P14618; Potency, µM (top dose mostly 57.5 µM), for inactives: top-dose activation, most hits filed as activators; also: % is scaled to controls: 0 for no effect and ±100 for the full control effect; nearly all actives have a fitted effect of over 55% in size
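Purified hPK-M2 (>95%) run at intermediate activity with 0.1 mM ADP and 0.5 mM PEP in 50 mM imidazole pH 7.2, KCl, MgCl2; 1 h room temperature. ATP formed read by Kinase-Glo luminescence; normalized to uninhibited and no-enzyme controls.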
AT treatment: potential ataxia-telangiectasia treatment. AID 485349. 0.19% of 320,000 active. Potency, µM (highest dose often 57.5 µM), without a hit: at the top dose activation, actives largely listed as activators. F2112 A-T fibroblasts, KAP-1 phosphorylation AlphaLISA; neocarzinostatin DNA damage 30 min before lysis; also: % of control where 0% means no effect; nearly all actives have a fitted effect of over 45% in size
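hTERT-immortalized A-T patient fibroblasts (F2112), 500 cells/well in OPTI-MEM, 1% FBS, got compounds for 60 min, then NCS for 30 min at 37C. Lysates were then assayed for phospho-KAP-1 by AlphaLISA (anti-pKAP1 donor, anti-KAP1 acceptor beads), 6 hr at 25C.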
PTAP TSG101 blk: blocks PTAP/TSG101 interaction to inhibit HIV-1 budding; Q99816; Fluorescence polarization, FITC-PTAP peptide / Tsg101 binding; Potency, µM (titrated, usually from 115 µM), inactives show at the highest dose activity change, negative = inhibition, actives largely listed as inhibitors; 340,000 tested, under 10 active; active = well fitted inhibition curve with a large enough effect in the main read-out, with a control signal flat, not every such curve was filed as active; inconclusive = small, poorly fitted or top-dose-only effect, or effect the other way, or a change in a side signal; inactive = no such curve, though single readings can be large or run the other way; also: % of control where 0% means no effect
Target sequence (Q99816 whole entry, looked up): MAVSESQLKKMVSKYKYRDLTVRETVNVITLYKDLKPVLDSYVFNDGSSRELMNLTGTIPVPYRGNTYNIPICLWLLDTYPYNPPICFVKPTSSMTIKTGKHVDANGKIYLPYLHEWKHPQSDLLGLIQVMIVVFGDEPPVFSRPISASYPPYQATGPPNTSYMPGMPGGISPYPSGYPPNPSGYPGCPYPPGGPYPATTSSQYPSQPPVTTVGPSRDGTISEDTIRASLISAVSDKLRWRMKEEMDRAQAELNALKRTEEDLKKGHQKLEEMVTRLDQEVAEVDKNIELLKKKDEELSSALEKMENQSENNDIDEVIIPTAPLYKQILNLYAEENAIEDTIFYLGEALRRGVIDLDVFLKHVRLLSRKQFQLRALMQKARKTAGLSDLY
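Steps: Tsg101 binding domain dispensed (10 uM final), compounds pinned in DMSO, FITC-labeled PTAP-motif peptide added (50 nM final); after 20 min binding at room temperature, polarization measured.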
Pin1 inhibitor: inhibitors of human Pin1; Q13526; Pin1 FP peptide displacement, HiFluor488, 10 min; Potency, µM (doses to about 115 µM), inactives show at the highest dose activity, negative = inhibition, usual class: inhibitors; 0.009% of 390,000 active; active = well fitted inhibition curve with a large enough effect in the polarisation, with a control signal flat, not every such curve was filed as active; inconclusive = small, poorly fitted or top-dose-only effect, or effect the other way, or a change in a side signal; inactive = no such curve, though single readings can be large or run the other way; the % refers to the polarisation; also: % is scaled to controls: 0 for no effect and ±100 for the full control effect
Target sequence (Q13526 whole entry, looked up): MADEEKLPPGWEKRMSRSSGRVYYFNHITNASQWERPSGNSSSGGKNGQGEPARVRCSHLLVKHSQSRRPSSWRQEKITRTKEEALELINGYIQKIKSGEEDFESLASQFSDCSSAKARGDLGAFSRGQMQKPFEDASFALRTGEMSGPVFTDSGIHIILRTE
Active calls of the source: *; ? = inconclusive; . = not tested or not shown; [ ] = another dose, or the depositor's remark. Unless noted, calls follow the shape of the dose curve; as a rule, active = well fitted activation curve with a large enough effect; inconclusive = small, poorly fitted or top-dose-only effect; inactive = no such curve, though single readings can be large or run the other way. Potency is read from the fitted curve at half-maximal effect.

SMILES	PKM2 activator	AT treatment	PTAP TSG101 blk	Pin1 inhibitor
CCCCCCc1cc2cc(-c3nnc(-c4ccccc4O)o3)c(=O)oc2cc1O	-3%	14%	?	?
COCc1nn2c(=O)cc(N3CCNCC3)nc2s1	.	.	.	0%
NNc1nc2c(-c3cccc(C(F)(F)F)c3)nnn2c2ccccc12	.	25µM*	6%	?
CC(=O)N1N=C(c2ccc(Cl)cc2)CC1c1ccco1 (stereo not drawn)	25µM*	-5%	-10%	-2%
COc1ccc(-c2nc3ccccc3c(=O)n2Cc2ccccc2)cc1OCc1ccc(NC(C)=O)cc1	.	.	.	13%
O=C1NC(=Nc2ccc(F)cc2)CS1	-6%	1%	0%	1%
COc1ccc(C(=O)C(CN2CCOCC2)c2ccccc2)cc1 (stereo not drawn)	-1%	.	0%	2%
Cc1ccc(N2C(=O)CC(Sc3ccccc3C(=O)O)C2=O)c([N+](=O)[O-])c1 (stereo not drawn)	?	3%	-4%	-19%
CC(C)(C)OC(=O)Cc1nnc(C(C(=O)OCc2ccccc2)c2ccccc2)o1 (stereo not drawn)	.	.	.	3%
Cc1ccc(NS(=O)(=O)c2ccc3c(c2)CCC(=O)N3)cc1F	.	.	.	-9%
Cc1cccc(NS(=O)(=O)c2ccc3c(c2)CCC(=O)N3)c1	4µM*	-4%	0%	-11%
CC(C)C[C@H](N)c1nnc(SCc2ccc(Cl)cc2)o1	-16%	40µM*	-2%	-2%
O=S(=O)(Nc1ccc(Cl)cc1)c1ccc2c(c1)CCO2	18µM*	3%	-2%	-3%
CCN(CC)c1ccc(/C=C2\SC(=O)N(C(C)C)C2=O)o1	13µM*	-10%	?	?
COc1cccc(NS(=O)(=O)c2ccc3c(c2)CCN3C(C)=O)c1	.	9%	2%	2%
N#Cc1nc(Nc2cc(F)cc(F)c2)c2ncn(CCCO)c2n1	.	.	.	36%
Cc1ccc(-c2nnc3ccc(SCC(=O)c4ccccc4)nn23)cc1	.	.	.	15%
COc1ccc([S+](=O)([O-])N2CCN([S+](=O)([O-])c3ccc4c(c3)OCCO4)CC2)c(OC)c1	.	.	.	23%
C=C(C)C(=O)Nc1cccc(C2=NOC3(C2)C[C@@H](C(N)=O)N(C(=O)/C(C)=C/C)C3)c1 (stereo partly drawn)	-3%	-19%	-3%	.
CCN(CC)c1ccc2ccc(=O)oc2c1	1%	-3%	-10%	5%
O=C(Nc1c(Cl)cc([N+](=O)[O-])cc1Cl)c1cc(Cl)ccc1O	.	.	.	3%
COc1ccc2nc(-c3ccc(N(C)C)cc3)sc2c1	.	.	.	13%
O=C1CCCC2=C1C1(CCOCC1)N=C(Nc1nc3ccccc3o1)N2	.	.	.	-20%
Cc1ccc(-c2ccc(/C=C3\C(=O)ON=C3c3ccccc3)o2)c([N+](=O)[O-])c1	28µM*	-17%	-7%	.
O=c1[nH]c(N/N=C/c2cc3c(cc2[N+](=O)[O-])OCO3)nc2ccccc12	40µM*	3%	0%	-10%
SMILES	PKM2 activator	AT treatment	PTAP TSG101 blk	Pin1 inhibitor
O=S(=O)(c1ccc(Br)cc1)N1CCN(c2nc(-c3ccccc3)nc3ccccc23)CC1	.	.	.	-3%
CC(=O)c1sc(NC(=O)c2ccc(Cn3cc(Br)cn3)o2)nc1C	11µM*	4%	1%	-14%
O=C(Nc1cc(C(F)(F)F)ccc1Cl)C(O)Cc1ccccc1 (stereo not drawn)	.	.	.	-2%
Cc1ccc(S(=O)(=O)N2CCN(C(=O)Cc3ccccc3)CC2)cc1C	.	-1%	0%	-11%
CNC(=O)c1[nH]cnc1C(=O)N[C@@H](C)C(=O)OCc1ccccc1	-15%	45µM*	-3%	3%
C/C=C\C=C/C(=O)Nc1cccc(C2=NOC3(C2)C[C@H](C(N)=O)N(C(=O)c2ccc(OC)cc2)C3)c1 (stereo partly drawn)	14µM*	10%	0%	?
O=C(OCC#CCSc1nnc(-c2cccc3ccccc23)o1)c1sc(Cl)c(Cl)c1Cl	.	.	.	-5%
COc1ccc(C2c3c(n(CCc4ccccc4)cnc3=N)Oc3ccc4ccccc4c32)cc1OC (stereo not drawn)	.	.	.	4%
COc1ccccc1-c1ccc(/C=C2\C=CC(=O)O2)o1	7%	28%	?	?
COc1ccc(Cn2c(C)nc3c(c2=O)c2nc4ccccc4nc2n3Cc2ccco2)cc1	.	.	0%	79%
CC(C)n1c(SCC(=O)Nc2ccccc2)nc2c1c(=O)n(C)c(=O)n2C	14µM*	0%	-1%	-12%
O=C(c1ccc(NS(=O)(=O)c2cccs2)cc1)N1CCCCC1	0%	-3%	-10%	-7%
COc1ccc2c(c1)CCc1c-2n[nH]c1C(=O)NCCC(C)C	.	12%	-6%	-8%
O=C1c2cc(S(=O)(=O)NCCO)ccc2-c2ccc(S(=O)(=O)NCCO)cc21	5.6µM*	4%	-3%	-3%
COCCNS(=O)(=O)c1ccc2c(c1)oc(=O)c1cc(S(=O)(=O)NCCOC)ccc12	?	0%	.	.
N#CC(C#N)=C1c2cc(S(=O)(=O)NCCO)ccc2-c2ccc(S(=O)(=O)NCCO)cc21	1.3µM*	0%	-4%	2%
O=C1C(Cl)=C(N2CCC(C(=O)O)CC2)C(=O)c2ccccc21	8%	18%	-1%	-10%
COc1cccc(C2c3c(ncn(CCCN4CCOCC4)c3=N)Oc3ccc4ccccc4c32)c1 (stereo not drawn)	.	.	.	17%
CCn1c(=O)c(=O)n(CC)c2cc(S(=O)(=O)Nc3ccc(C)cc3)ccc21	10µM*	-6%	-4%	6%
O=c1c2[nH]c3ccc(Cl)cc3c2ncn1CCN1CCCCC1	1%	28µM*	-6%	-3%
COCCn1c(SCc2ccc(F)cc2)nc2c1c(=O)[nH]c(=O)n2C	-3%[11.5 µM]	16%	-4%	2%
Cc1cc2nn(-c3ccc(Cl)cc3)nc2cc1N	.	22µM*	-1%	-2%
CC(=O)NNC(=O)CN1C(=O)/C(=C/c2ccccc2)SC1=S	-5%	3.2µM*	-4%	0%
O=c1c2c3c(sc2[nH]c(=S)n1Cc1ccco1)CCC3	11µM*	6%	1%	?
CC(=O)N(c1cccc(C)c1)C1SC(=O)N(c2ccccc2)C1=O (stereo not drawn)	0.4µM*	14%	-2%	1%
SMILES	PKM2 activator	AT treatment	PTAP TSG101 blk	Pin1 inhibitor
COc1ccc(NC(=O)C(OC(=O)CNC(=O)c2ccccc2)c2ccccc2)cc1Cl (stereo not drawn)	.	.	.	2%
O=C(CSc1ccccc1)N1CCN(S(=O)(=O)c2cccs2)CC1	1.1µM*	5%	-2%	-7%
COc1ccc(C(CNC(=O)C(Cc2ccccc2)NC(N)=O)N(C)C)cc1 (stereo not drawn)	.	0.89µM*	-7%	1%
CC1CC(NC(=O)c2cc3c(=O)n4ccccc4nc3n2C)CC(C)(C)C1 (stereo not drawn)	.	28µM*	3%	-8%
CCCCn1c(N)c(Sc2ccc(C)cc2)c(=O)[nH]c1=O	16µM*	12%	-2%	6%
CCc1cccc(NS(=O)(=O)c2ccc3c(c2)CCC(=O)N3)c1	2.8µM*	2%	1%	-4%
COC(=O)CCCC1=CC2=CC(=O)C(C)(OC(=O)c3cccs3)C(=O)C2=CN1C1CCCCC1 (stereo not drawn)	-2%[11.5 µM]	25µM*	-9%	-7%
Cc1ccn2c(NC3CCCC3)c(-c3ccncc3)nc2c1	2%	3%	-7%	-13%

High-throughput results from PubChem.
